Assay results published in PubChem BioAssay AID1259343 (VanderVen Lab, College of Veterinary Medicine, Cornell …, 2017).
Hit rate of the full screen: of about 6,200 compounds, about 2,900 (47%) were called active. The set was probably picked from earlier hits. This is one part of the list. Unmarked numbers belong to inactive results. Rule as the data show it: active = inhibition above about 50%; inactive = the rest.

Test: Mycobacterium tuberculosis growth inhibition, primary screen (AID 1259343)
Conditions: inhibition: at 10 µM, hits give high values; outcome: 10 uM

SMILES | inhibition
Cc1csc(CCNC(=O)C2CC2c2ccc(Cl)cc2)n1 (stereo unspecified) | 79.1% (active)
COc1ccc(-c2cnoc2-c2ccc(OC)cc2O)cc1 | -32.9%
COC(=O)c1ccc2c(c1)S(=O)(=O)N(C1CCCCC1C)C2=O (stereo unspecified) | 81.4% (active)
CCCn1c(=O)c2c(nc3n2CCCN3Cc2ccccc2)n(C)c1=O | 33.4%
CCOc1ccc(NC(=O)C(C)Sc2nc(N)cc(N)n2)cc1 (stereo unspecified) | 86% (active)
Fc1ccc(-c2noc3nc(NC4CC4)ccc23)cc1 | 92.9% (active)
O=C(CSC(F)(F)F)Nc1cnn(-c2ccccc2)c1 | 63.6% (active)
O=S(=O)(Nc1ccc2c(c1)CCC2)c1ccc(Br)cc1 | 32.5%
CCCc1ccc(NC(=O)c2cnc(C)cn2)cc1 | 100% (active)
Cc1cccc(-c2ccc(NC(=O)C3CCN(C(=O)CSc4ccncc4)CC3)cc2)c1 | 74.8% (active)
CCc1cc(=O)[nH]c(-n2nc(C)cc2NC(=O)c2ccccc2[N+](=O)[O-])n1 | 101% (active)
CN(Cc1ccccc1O)C(=O)C1CCN(c2ccc(Cl)cn2)CC1 | 35.1%
COc1ccc(-c2cc(C(=O)NCCN3CCCCC3)nc3c(-c4ccccc4)c(C)nn23)cc1 | 38.1%
CC(C)CSc1n[nH]c(=S)s1 | 100% (active)
Cc1cc(C)cc(-c2nn(CN3CCOCC3(C)C)c(=S)o2)c1 | -38.7%
O=S(=O)(c1ccc(Cl)s1)N1CCCc2cccc(O)c21 | 43.4%
CN=c1scc(-c2cccc(Br)c2)n1N=Cc1ccccc1F | -6.53%
N#CC1CCN(C(=O)Nc2ccc(OCC3CCCCC3)cc2)CC1 | 40%
O=C(CCc1cccs1)N1CCN(CC2CCCO2)CC1 (stereo unspecified) | -26.7%
CCc1cc(=O)[nH]c(-n2nc(C)cc2NC(=O)c2cccc(OC)c2OC)n1 | 102% (active)
CCn1c(C)c(C(=O)CN(C(=O)c2ccc(Br)cc2)C2CCCCC2)c(C)c1C(=O)OC | 22.6%
COC(=O)CSc1ncnc2c1nnn2-c1ccc(F)cc1 | 89.9% (active)

SMILES | inhibition
CCc1ccc(C(C)NC(=O)CCl)cc1 (stereo unspecified) | 68.1% (active)
CCNC(=S)Nc1ccc(NC(=S)NCC)cc1 | 63.7% (active)
Cc1c(C(=O)NCc2ccco2)c(C2CC2)nn1-c1ccc(Cl)c(Cl)c1 | 91% (active)
Cc1csc(C(C#N)=Cc2cccc(O)c2)n1 | 88.7% (active)
Nc1ncc(Cc2ccc(Br)cc2)s1 | 46.1%
c1cc(NC2CCCCCC2)c2cccnc2c1 | 9.23%
Clc1cccc(OCOCOc2cccc(Cl)c2)c1 | 1.77%
O=C(O)Cc1cc(-c2ccc3c(c2)OCCO3)on1 | 73.2% (active)
Cc1cc2nc(CN(C)Cc3nc(Cc4cccc(C(F)(F)F)c4)no3)[nH]c2cc1C | inactive
c1ccc(Cn2nnc3c(SCc4cccnc4)ncnc32)cc1 | -31.8%
Cc1ccc(C(=O)NCCN(C)c2ccccc2)c(C)c1 | 35.9%
O=C(Nc1ccc2c(c1)Cc1ccccc1-2)c1ccco1 | 90% (active)
Cc1ccc(NC(=O)CN2CSCC2=O)cc1OCC(F)F | 81.5% (active)
O=[N+]([O-])c1ccc(Sc2nnnn2-c2ccccc2)c([N+](=O)[O-])c1 | 89.6% (active)
CC(C)CNc1nn2cc(C(C)(C)C)nc2s1 | 43.8%
CC1Oc2ccccc2OC1C(=O)NCCOc1ccc2ccccc2c1 (stereo unspecified) | 29.2%
O=C1OC2(CCCCC2)OC(=O)C1=CNc1ccc2ccccc2c1 | 48.9%
Nc1ncc(Cc2ccc(F)cc2)s1 | 93% (active)
C=CCc1ccc(OCCCCn2cnc3ccccc32)c(OC)c1 | 61.1% (active)
CC(=NN=c1sc2ccccc2n1C)c1ccco1 | 1.85%
Fc1ccc(CSCc2csc(-c3ccc(F)cc3)n2)cc1 | 38.6%
CCCc1cnc(-c2ccc(C)c3ncccc23)nc1 | 8.84%

SMILES | inhibition
OCc1ccccc1-c1ccc(-c2nc(CCc3ccccc3)no2)cn1 | 75.2% (active)
CCCCN(C)c1ccc(C(=O)N2CCc3sccc3C2)cc1 | 9.79%
CCOc1ccc(OCCCOc2ccccc2Br)cc1 | 95.2% (active)
Cc1ccc(S(=O)(=O)NCCc2sc(-c3ccc(Cl)cc3)nc2C)s1 | 76.3% (active)
Cc1ccc(-c2cnn3c(-n4nc(C)cc4C)cc(C)nc23)cc1 | 47.1%
O=S(=O)(c1ccc(F)cc1)N1CCCC(OCc2cc(F)cc(F)c2)C1 (stereo unspecified) | 2.58%
O=C(c1ccc(-c2ccc(O)cc2)nc1)N1CCC(CCc2ccccc2)CC1 | 83.7% (active)
O=C(COc1ccc(F)cc1)NCCc1ccc(OC(F)F)cc1 | 90.5% (active)
COc1cccc(Nc2nccc3c2cc(-c2ccc(N(C)C)cc2)n3C)c1 | 81.2% (active)
Cc1noc(C)c1CCC(=O)Nc1ccc2oc3ccccc3c2c1 | 25.6%
O=c1cnc2ccccc2n1CCOc1ccc(Br)cc1 | 22.6%
CCCCSc1n[nH]c(=S)s1 | -27%
CCc1nnc(NC(=O)c2ccc(O)c(Cl)c2)s1 | 81.3% (active)
COc1ccc(C(=O)c2ccc(O)cc2)c(O)c1O | 55.4% (active)
N#CC(=Cc1ccsc1)c1nc2ccccc2s1 | 11.6%
OCc1cn(-c2ccccc2)nc1-c1cc2ccccc2o1 | 74.7% (active)
CC1CCC(C(C)C)C(OC(=O)Cn2c(-c3ccccc3)[n+](C)c3ccccc32)C1 (stereo unspecified) | 36.3%
COc1cc(NC(=O)CSc2ncnc3c2cnn3C)cc(OC)c1 | 35.5%
COc1cc(C2=NC(=Cc3ccc(N4CCOCC4)s3)C(=O)O2)cc(OC)c1OC | 79.7% (active)
COc1ccc(OCCN(C)S(=O)(=O)c2ccc3c(c2)CCC3)cc1 | 48%
COc1cccc(OCCCOc2ccc([N+](=O)[O-])cc2)c1 | 27.9%
Nc1nc(CSc2nnc(C3CC3)n2C2CC2)nc(Nc2ccc(F)cc2)n1 | -0.78%
